Reference: PubChem BioAssay AID1159580 (chemical genetic matrix, 2015)
“And” between values parts separate entries of the source, which are not always exact repeats. Equal entries are not always repeated. Screen size: about 5,500 compounds; about 2,000 (36%) were called active. About 18% were inconclusive and are not listed. Cut-off read from the data, not from the text of the source: active = normalized growth mostly below about 0.91 (no sharp cut-off); inconclusive = no clear call, values can overlap the other calls; inactive = mostly above about 0.92. This is one part of the list.

Test: chemical genetic growth profiling, strain panel (AID 1159580);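 note: tested at 20 µM; growth read once vehicle control cultures reached saturation at 30 °C; 1 = growth at the plate median or of vehicle wells; lower values mean less growth of the strain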
Details: S. cerevisiae deletion strains, growth OD

Measured: normalized growth

COc1c(O)cc(O)cc1O
inactive: locus YAL021C, strain ccr4, hits give low values 1.01 | locus YAL026C, strain drs2, hits give low values 1.02 | locus YAL030W, strain snc1, hits give low values 0.999 | locus YBL061C, strain skt5, hits give low values 0.996 | locus YBR009C, strain hhf1, hits give low values 1.02 | locus YBR021W, strain FUR4, hits give low values 0.985 | locus YBR023C, strain chs3, hits give low values 1.01 | locus YBR171W, strain sec66, hits give low values 0.994 | locus YBR229C, strain ROT2, hits give low values 1 | locus YBR231C, strain swc5, hits give low values 1.01 | locus YBR279W, strain paf1, hits give low values 1 | locus YCL011C, strain gbp2, hits give low values 1.01 | locus YCL016C, strain dcc1, hits give low values 1.01 | locus YCL029C, strain bik1, hits give low values 1.02 | locus YCL061C, strain MRC1, hits give low values 1 | locus YCL069W, strain vba3, hits give low values 1 | locus YCR088W, strain abp1, hits give low values 0.992 | locus YDL005C, strain med2, hits give low values 0.983 | locus YDL035C, strain GPR1, hits give low values 1.07 | locus YDL040C, strain nat1, hits give low values 0.981 | locus YDL074C, strain BRE1, hits give low values 1.06 | locus YDL101C, strain DUN1, hits give low values 0.992 | locus YDL185W, strain tfp1, hits give low values 0.978 | locus YDL192W, strain arf1, hits give low values 1 | locus YDR001C, strain nth1, hits give low values 1 | locus YDR069C, strain doa4, hits give low values 1 | locus YDR101C, strain arx1, hits give low values 1.04 | locus YDR137W, strain rgp1, hits give low values 1.04 | locus YDR159W, strain sac3, hits give low values 0.976 | locus YDR162C, strain NBP2, hits give low values 1.06 | locus YDR195W, strain ref2 0.951 | locus YDR297W, strain sur2, hits give low values 0.998 | locus YDR318W, strain mcm21, hits give low values 1 | locus YDR334W, strain swr1, hits give low values 0.994 | locus YDR335W, strain msn5, hits give low values 1 | locus YDR388W, hits give low values 0.997 | locus YDR392W, strain spt3, hits give low values 1.01 | locus YDR502C, strain sam2, hits give low values 0.998 | locus YEL003W, strain gim4, hits give low values 1.02 | locus YEL037C, strain rad23, hits give low values 1 | locus YEL061C, strain CIN8 (second series), hits give low values 1.01 | locus YEL061C, strain CIN8, hits give low values 1.01 | locus YER015W, strain faa2, hits give low values 1 | locus YER016W, strain bim1, hits give low values 0.996 | locus YER110C, hits give low values 0.991 | locus YER111C, strain swi4, hits give low values 0.989 | locus YER155C, strain BEM2 (second series), hits give low values 1.02 | locus YER155C, strain BEM2, hits give low values 0.989 | locus YER167W, strain BCK2, hits give low values 1 | locus YFR010W, strain ubp6, hits give low values 0.999 | locus YGL078C, strain dbp3, hits give low values 0.969 | locus YGL086W, strain mad1, hits give low values 1.01 | locus YGL167C, strain pmr1, hits give low values 0.998 | locus YGL173C, strain kem1, hits give low values 0.999 | locus YGL227W, strain vid30, hits give low values 0.988 | locus YGL240W, strain doc1, hits give low values 0.992 | locus YGL248W, strain PDE1, hits give low values 0.996 | locus YGL253W, strain hxk2, hits give low values 1.01 | locus YGR078C, strain PAC10, hits give low values 1.02 | locus YGR135W, strain pre9, hits give low values 0.972 | locus YGR252W, strain gcn5, hits give low values 0.997 | locus YHR013C, strain ard1, hits give low values 1.01 | locus YHR027C, strain rpn1, hits give low values 0.988 | locus YHR030C, strain SLT2, hits give low values 1.01 and 1.05 | locus YHR079C, strain IRE1 (second series), hits give low values 0.997 | locus YHR079C, strain IRE1, hits give low values 1.02 | locus YHR094C, strain hxt1, hits give low values 1 | locus YHR129C, strain ARP1, hits give low values 0.998 | locus YHR142W, strain chs7, hits give low values 1.03 | locus YHR200W, strain rpn10, hits give low values 0.984 | locus YIL066C, strain RNR3, hits give low values 1 | locus YIL073C, strain SPO22, hits give low values 1.05 | locus YIL125W, strain kgd1, hits give low values 1 | locus YIR030C, strain dcg1, hits give low values 1.01 | locus YJL092W, strain hpr5, hits give low values 0.995 | locus YJL095W, strain BCK1 (second series), hits give low values 1 | locus YJL095W, strain BCK1, hits give low values 0.998 and 1.05 | locus YJL115W, strain asf1, hits give low values 0.992 | locus YJL129C, strain trk1, hits give low values 0.989 | locus YJL134W, strain LCB3, hits give low values 0.997 | locus YJL154C, strain vps35, hits give low values 0.995 | locus YJL164C, strain tpk1, hits give low values 1.01 | locus YJL166W, strain qcr8, hits give low values 1.05 | locus YJL168C, strain set2, hits give low values 1 | locus YJL187C, strain SWE1 (second series), hits give low values 0.997 | locus YJL187C, strain SWE1, hits give low values 1 | locus YJR043C, strain POL32, hits give low values 1.07
